Experimental data published in the supplement of paper PMC10849652.
Of roughly 7,900 targets only a part is listed; those with a hit were picked by preference. About 0.6% of all pairs of compound and target were hits. Unmarked numbers belong to inactive results.

Tests used:
Experiment in all cases: log2 fold change, soluble protein after heating vs DMSO (PISA); higher = thermal stabilisation; K562 cells, 10 uM, 30 min; active = over 0.2 and 3.5 SD of the protein, either way, in both replicates (recomputed)
[1] = compound: CC1=C(C=C(C=C1)NC(=O)C2=CC(=CC=C2)C(C)(C)C#N)NC3=CC4=C(C=C3)N=CN(C4=O)C
Method in brief: (§1)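 Aliquots of K562 cells (2×10^6 cells/mL) treated with 10 μM compound for 30 min were heated for 3 min over 48°C-58°C. After pooling and extraction in PBS with 0.5% NP-40 at 4°C, soluble protein from a 21,000xg, 90 min spin was quantified by TMTpro 16plex LC-MS/MS with channel sums equalised. Thermal stability is expressed against control samples, from duplicates, as a log2 fold change.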

[2] = compound: CN1C2=C(C3=C1C(=O)N(N=C3)CC4=CC(=CC=C4)N)SC(=C2)S(=O)C
Method in brief: as §1

barasertib = compound: CCN(CCCOc1ccc2c(Nc3cc(CC(=O)Nc4cccc(F)c4)[nH]n3)ncnc2c1)CCOP(=O)(O)O [barasertib]
Method in brief: as §1

[3] = compound: CC[C@@H]1C(=O)N(C)c2cnc(Nc3ccc(C(=O)NC4CCN(C)CC4)cc3OC)nc2N1C1CCCC1
Method in brief: as §1

rosiglitazone = compound: CN(CCOC1=CC=C(C=C1)C[C@H]2C(=O)NC(=O)S2)C3=CC=CC=N3 (racemic) [rosiglitazone]
Method in brief: as §1

[4] = compound: CC1=C(C=C(C=C1)NC(=O)C2=CC(=CC=C2)N(C)C)NC(=O)C3=CC=C(C=C3)O
Method in brief: as §1

[5] = compound: CC1=CC=C(C=C1)SC2=C3C=C(SC3=CN=C2)C(=O)N
Method in brief: as §1

Nexturastat A = compound: CCCCN(Cc1ccc(C(=O)NO)cc1)C(=O)Nc1ccccc1 [Nexturastat A]
Method in brief: as §1

vemurafenib = compound: CCCS(=O)(=O)Nc1ccc(F)c(C(=O)c2c[nH]c3ncc(-c4ccc(Cl)cc4)cc23)c1F [vemurafenib]
Method in brief: as §1

[6] = compound: CCCS(=O)(=O)Nc1ccc(F)c(C(=O)c2c[nH]c3ncc(Cl)cc23)c1F
Method in brief: as §1

[7] = compound: CCCc1cc(C)[nH]c(=O)c1CNC(=O)c1cc(-c2ccnc(N3CCN(C)CC3)c2)cc2c1cnn2C(C)C
Method in brief: as §1

givinostat = compound: CCN(CC)Cc1ccc2cc(COC(=O)Nc3ccc(C(=O)NO)cc3)ccc2c1 [givinostat]
Method in brief: as §1

volasertib = compound: CC[C@@H]1C(=O)N(C)c2cnc(Nc3ccc(C(=O)N[C@H]4CC[C@H](N5CCN(CC6CC6)CC5)CC4)cc3OC)nc2N1C(C)C [volasertib]
Method in brief: as §1

[8] = compound: CC[C@H](C)N1C=C(C2=C(C=C(C=C21)C3=CN=C(C=C3)N4CCNCC4)C(=O)NCC5=C(C=C(NC5=O)C)C)C
Method in brief: as §1

epoxomicin = compound: CC[C@H](C)[C@@H](C(=O)N[C@@H]([C@@H](C)O)C(=O)N[C@@H](CC(C)C)C(=O)[C@]1(CO1)C)NC(=O)[C@H]([C@@H](C)CC)N(C)C(=O)C [epoxomicin]
Method in brief: as §1

[9] = compound: CCn1c(C(=O)N(C2CC2)C2CC2)cc2c3c(ncn3C)c(Nc3cc(C)n(C)n3)nc21
Method in brief: as §1

[10] = compound: CCn1cc(-c2ccnc3[nH]c(-c4cccc(CN(C)C)c4)cc23)c(-c2ccc(NC(=O)N(C)C)cc2)n1
Method in brief: as §1

[11] = compound: CN(C)CC(=O)Nc1ccc2[nH]c(=O)c3ccccc3c2c1
Method in brief: as §1

[12] = compound: CN1CCC(CNc2ccc3ncc(-c4cccc(OC(F)(F)F)c4)n3n2)CC1
Method in brief: as §1

[13] = compound: CC1=NC(=CC=C1)C2=C(N=C(N2)C(C)(C)C)C3=CC4=NC=CN=C4C=C3
Method in brief: as §1

Sequence of UniProt Q8IZE3 (Q8IZE3 whole entry, looked up): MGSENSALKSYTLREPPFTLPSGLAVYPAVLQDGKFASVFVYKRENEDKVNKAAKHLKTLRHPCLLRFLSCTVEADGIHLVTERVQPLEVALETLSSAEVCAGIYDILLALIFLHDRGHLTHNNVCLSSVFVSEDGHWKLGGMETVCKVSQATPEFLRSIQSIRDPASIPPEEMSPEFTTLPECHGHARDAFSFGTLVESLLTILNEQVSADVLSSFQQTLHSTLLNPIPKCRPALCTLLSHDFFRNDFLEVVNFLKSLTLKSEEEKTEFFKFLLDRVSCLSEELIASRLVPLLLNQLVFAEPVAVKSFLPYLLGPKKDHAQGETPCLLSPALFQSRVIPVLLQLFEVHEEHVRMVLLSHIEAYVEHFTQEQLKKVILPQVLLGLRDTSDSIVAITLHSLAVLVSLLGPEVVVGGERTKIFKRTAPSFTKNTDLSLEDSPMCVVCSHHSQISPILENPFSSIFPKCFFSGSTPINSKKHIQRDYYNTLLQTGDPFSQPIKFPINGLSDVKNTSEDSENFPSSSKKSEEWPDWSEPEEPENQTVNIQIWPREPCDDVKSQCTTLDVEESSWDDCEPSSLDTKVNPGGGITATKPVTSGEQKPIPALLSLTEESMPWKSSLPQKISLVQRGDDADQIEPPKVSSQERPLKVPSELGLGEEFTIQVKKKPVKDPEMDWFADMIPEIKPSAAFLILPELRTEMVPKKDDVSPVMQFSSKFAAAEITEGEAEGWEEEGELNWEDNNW
Sequence of UniProt Q13796 (Q13796 whole entry, looked up): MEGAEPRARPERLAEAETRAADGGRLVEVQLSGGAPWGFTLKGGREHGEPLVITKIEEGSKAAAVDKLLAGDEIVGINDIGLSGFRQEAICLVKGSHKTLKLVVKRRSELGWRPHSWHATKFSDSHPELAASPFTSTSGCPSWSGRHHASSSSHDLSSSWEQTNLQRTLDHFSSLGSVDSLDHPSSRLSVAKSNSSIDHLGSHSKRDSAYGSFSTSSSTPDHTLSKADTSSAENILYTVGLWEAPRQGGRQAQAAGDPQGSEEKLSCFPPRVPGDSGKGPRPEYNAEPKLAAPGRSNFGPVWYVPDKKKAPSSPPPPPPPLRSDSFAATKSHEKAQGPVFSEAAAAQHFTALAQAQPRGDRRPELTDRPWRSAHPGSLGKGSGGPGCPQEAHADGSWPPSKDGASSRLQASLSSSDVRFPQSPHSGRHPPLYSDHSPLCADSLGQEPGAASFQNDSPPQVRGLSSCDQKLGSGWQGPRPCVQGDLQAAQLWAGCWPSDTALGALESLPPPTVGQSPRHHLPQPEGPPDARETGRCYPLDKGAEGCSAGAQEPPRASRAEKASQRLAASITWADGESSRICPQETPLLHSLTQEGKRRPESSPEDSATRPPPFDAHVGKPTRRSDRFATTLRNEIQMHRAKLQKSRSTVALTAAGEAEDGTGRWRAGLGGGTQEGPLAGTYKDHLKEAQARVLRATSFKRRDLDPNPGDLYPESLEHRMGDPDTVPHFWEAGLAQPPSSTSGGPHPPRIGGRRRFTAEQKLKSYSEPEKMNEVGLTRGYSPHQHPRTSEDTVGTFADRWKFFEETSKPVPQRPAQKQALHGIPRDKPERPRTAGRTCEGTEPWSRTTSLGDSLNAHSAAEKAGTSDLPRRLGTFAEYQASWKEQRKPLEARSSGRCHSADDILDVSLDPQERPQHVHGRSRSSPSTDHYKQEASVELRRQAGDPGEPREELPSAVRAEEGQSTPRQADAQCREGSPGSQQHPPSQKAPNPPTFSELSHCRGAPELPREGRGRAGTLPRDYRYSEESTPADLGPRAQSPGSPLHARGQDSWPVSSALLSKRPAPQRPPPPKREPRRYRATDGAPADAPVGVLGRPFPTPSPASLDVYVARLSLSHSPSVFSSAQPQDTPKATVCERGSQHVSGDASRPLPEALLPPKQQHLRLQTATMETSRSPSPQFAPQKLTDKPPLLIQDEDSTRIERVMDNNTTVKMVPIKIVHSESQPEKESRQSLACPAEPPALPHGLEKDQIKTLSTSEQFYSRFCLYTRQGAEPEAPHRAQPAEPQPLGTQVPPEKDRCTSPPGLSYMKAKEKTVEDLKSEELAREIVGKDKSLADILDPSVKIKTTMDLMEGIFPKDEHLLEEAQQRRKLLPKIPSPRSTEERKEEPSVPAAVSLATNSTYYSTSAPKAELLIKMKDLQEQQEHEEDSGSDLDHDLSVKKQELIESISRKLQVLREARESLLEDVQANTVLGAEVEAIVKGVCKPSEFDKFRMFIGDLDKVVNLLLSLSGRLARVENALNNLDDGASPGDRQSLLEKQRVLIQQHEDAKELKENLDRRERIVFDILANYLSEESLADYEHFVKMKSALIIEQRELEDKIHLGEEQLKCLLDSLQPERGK
Sequence of UniProt Q96NL6 (Q96NL6 whole entry, looked up): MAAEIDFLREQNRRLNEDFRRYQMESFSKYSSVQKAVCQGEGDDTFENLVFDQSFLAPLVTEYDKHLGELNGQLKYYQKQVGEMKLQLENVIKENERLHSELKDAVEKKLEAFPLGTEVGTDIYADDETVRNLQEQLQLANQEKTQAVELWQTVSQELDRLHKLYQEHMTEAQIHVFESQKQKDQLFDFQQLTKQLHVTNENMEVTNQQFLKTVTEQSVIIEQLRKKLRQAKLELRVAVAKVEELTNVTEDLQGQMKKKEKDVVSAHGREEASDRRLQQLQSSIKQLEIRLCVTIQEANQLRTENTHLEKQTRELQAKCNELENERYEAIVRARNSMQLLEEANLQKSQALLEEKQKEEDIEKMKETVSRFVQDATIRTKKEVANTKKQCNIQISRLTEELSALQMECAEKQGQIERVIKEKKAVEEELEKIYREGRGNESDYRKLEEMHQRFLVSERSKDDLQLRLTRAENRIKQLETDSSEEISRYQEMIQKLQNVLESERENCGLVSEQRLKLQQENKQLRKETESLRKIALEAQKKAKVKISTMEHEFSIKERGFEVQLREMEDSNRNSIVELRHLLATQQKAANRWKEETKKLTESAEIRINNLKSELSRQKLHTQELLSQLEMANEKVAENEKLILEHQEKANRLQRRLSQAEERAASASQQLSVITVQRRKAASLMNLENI
Sequence of UniProt Q9BY78 (Q9BY78 whole entry, looked up): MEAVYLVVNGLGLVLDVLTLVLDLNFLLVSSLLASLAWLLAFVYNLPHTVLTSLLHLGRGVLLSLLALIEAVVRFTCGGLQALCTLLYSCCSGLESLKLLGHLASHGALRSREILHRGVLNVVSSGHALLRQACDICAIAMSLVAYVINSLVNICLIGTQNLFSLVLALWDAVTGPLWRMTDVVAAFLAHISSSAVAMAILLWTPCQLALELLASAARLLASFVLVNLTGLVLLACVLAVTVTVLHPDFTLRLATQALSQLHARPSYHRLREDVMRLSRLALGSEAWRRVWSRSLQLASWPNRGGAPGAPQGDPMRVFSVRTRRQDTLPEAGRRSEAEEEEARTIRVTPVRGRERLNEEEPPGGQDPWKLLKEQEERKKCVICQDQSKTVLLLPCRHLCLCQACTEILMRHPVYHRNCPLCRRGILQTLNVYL
Sequence of UniProt Q9H4P4 (Q9H4P4 whole entry, looked up): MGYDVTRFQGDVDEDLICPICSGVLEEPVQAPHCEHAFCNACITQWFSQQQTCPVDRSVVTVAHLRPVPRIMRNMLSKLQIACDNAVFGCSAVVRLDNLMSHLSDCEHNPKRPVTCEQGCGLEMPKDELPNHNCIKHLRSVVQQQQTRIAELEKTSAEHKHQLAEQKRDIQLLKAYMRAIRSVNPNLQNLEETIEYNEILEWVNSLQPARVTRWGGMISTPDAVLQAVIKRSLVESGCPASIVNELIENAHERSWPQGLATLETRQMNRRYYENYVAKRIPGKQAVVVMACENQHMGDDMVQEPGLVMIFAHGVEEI
Sequence of UniProt O15127 (O15127 whole entry, looked up): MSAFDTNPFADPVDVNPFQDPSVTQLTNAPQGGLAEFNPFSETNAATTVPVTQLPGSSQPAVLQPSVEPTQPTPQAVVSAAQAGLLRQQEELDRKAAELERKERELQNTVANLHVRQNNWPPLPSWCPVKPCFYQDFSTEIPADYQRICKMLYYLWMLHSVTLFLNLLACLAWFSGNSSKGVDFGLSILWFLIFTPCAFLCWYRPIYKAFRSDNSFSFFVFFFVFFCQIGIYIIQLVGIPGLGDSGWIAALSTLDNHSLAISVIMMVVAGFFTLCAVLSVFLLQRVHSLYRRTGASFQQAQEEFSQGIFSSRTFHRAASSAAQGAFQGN
Sequence of UniProt A6NEQ0 (A6NEQ0 whole entry, looked up): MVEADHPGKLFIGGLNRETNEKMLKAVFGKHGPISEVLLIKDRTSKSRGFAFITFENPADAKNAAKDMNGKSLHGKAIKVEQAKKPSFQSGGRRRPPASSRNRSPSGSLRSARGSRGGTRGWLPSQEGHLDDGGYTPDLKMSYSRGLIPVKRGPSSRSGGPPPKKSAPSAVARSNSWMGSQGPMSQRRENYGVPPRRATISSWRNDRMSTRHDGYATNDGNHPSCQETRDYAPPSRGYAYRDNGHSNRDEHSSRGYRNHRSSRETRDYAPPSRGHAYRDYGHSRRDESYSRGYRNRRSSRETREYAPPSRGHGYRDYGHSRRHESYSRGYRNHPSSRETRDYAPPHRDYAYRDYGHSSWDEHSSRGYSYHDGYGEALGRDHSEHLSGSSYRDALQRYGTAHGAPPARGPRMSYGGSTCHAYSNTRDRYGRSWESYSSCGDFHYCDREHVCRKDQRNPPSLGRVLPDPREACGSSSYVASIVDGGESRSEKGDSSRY

Row | Target | log2 fold change [1] | log2 fold change [2] | log2 fold change (barasertib) | log2 fold change [3] | log2 fold change (rosiglitazone) | log2 fold change [4] | log2 fold change [5] | log2 fold change (Nexturastat A) | log2 fold change (vemurafenib) | log2 fold change [6] | log2 fold change [7] | log2 fold change (givinostat) | log2 fold change (volasertib) | log2 fold change [8] | log2 fold change (epoxomicin) | log2 fold change [9] | log2 fold change [10] | log2 fold change [11] | log2 fold change [12] | log2 fold change [13]
1 | RPS3A (UniProt D6R9B6) | -0.199 | 0.247 |  |  |  |  |  |  |  |  |  |  |  |  |  |  |  |  |  | 
2 | RNF41 (UniProt Q9H4P4) |  |  | -0.15 | 0.044 | -0.073 |  |  |  |  |  |  |  |  |  |  |  |  |  |  | 
3 | SCAMP2 (UniProt O15127) | -0.032 | -0.006 | -0.029 | -0.009 | -0.043 | -0.032 | 0.046 | -0.061 | 0.081 | 0.043 | 0.013 | -0.085 | 0.052 | -0.01 | 0.001 | 0.065 | 0.043 | 0.061 | -0.1 | 
4 | SCYL3 isoform 2 (UniProt Q8IZE3) |  | -0.05 | -0.012 | -0.114 | -0.012 | -0.061 | -0.002 | 0.004 | 0.008 | 0.022 | -0.01 | 0.012 | -0.327 (active) | 0.047 | 0.058 | 0.034 | -0.101 | -0.021 | -0.015 | 0.005
5 | SHROOM2 (UniProt Q13796) | -0.104 | -0.103 | 0.071 | 0.027 | 0.058 |  | 0.011 | 0.763 (active) | -0.078 | -0.179 | -0.207 | 0.238 | 0.068 | -0.243 | -0.136 | -0.203 | -0.072 | -0.021 | -0.094 | -0.206
6 | SCLT1 (UniProt Q96NL6) | -0.057 | -0.089 | 0.049 |  | 0.01 |  |  |  | 0.045 |  | 0.01 |  |  | -0.066 |  |  | -0.116 | -0.013 | -0.029 | -0.161
7 | RBMY1E (UniProt A6NEQ0) |  |  | 0.135 | -0.068 | -0.058 | 0.009 | 0.183 |  |  | 0.082 | -0.023 | 0.059 | -0.236 | -0.034 |  | -0.134 | 0.084 |  | -0.199 | 0.075
8 | RNF26 (UniProt Q9BY78) |  |  | 0.124 |  | -0.131 | 0.012 |  |  | 0.281 |  |  |  |  |  |  |  | 0.077 | 0.017 | -1.04 (active) | 
